Assay results as given in the supplement of paper PMC6555819.

What follows are sequences tested on RXRa homodimer (NR concentration 180 nM) (assay: PBM binding z-score (relative to random genomic background probes); higher = stronger binding; sequences stand for … in GC…GCGATTGACAGCGTAGAATGAAGG).
Procedure, shortened: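 Each nuclear receptor dimer, without ligand, was incubated for 1 h on custom Agilent 4×180K protein-binding microarrays. Binding was detected with antibodies against each partner (one per run), and scanned fluorescence was regression-normalized. The binding z-scores are referenced to random human genomic background probes.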
GCATATAGCTAATACAAGGTGAAAGTCCGATTGT was tested, and the PBM binding z-score was 0.476. Sequence CCTCGGAGGACAGGAGGTCAGAGCTGTCCGCTTT has a PBM binding z-score of 2.07. AATACATGGTCATCGTAGGCCAGAGTACGCACAG showed a PBM binding z-score of 0.994. In the case of CCTACTGGGCCAGCAGGTCATTGATATCAACGTT, the PBM binding z-score is reported as 1.6. GCTAGCAGGTCATTTGGGTCACTCAATGACGGGC gave a PBM binding z-score of 4.23. With CCGAGTAGGTTAGGGGGCATTCAGGCAACGGTGA the PBM binding z-score was 2.03. In the case of CAAACTAGGTCAAGGTGAAAGTCGGTTTGTGCCA, the PBM binding z-score is reported as 2.82. Sequence ATCTGTAGGTTAGCTGGGGTCATTCAGACTAGGC has a PBM binding z-score of 5.13. In the case of ATATGTAGATTAGCTGGGGTCATTCAGACTAGGC, the PBM binding z-score is reported as 4.94. In the case of ACAGACAGGTGATGAAGGAAACTCAGGCTATCAT, the PBM binding z-score is reported as 0.38. In the case of CAAACTAGGTCACCGGAAGGTCTAAGTCCGCATG, the PBM binding z-score is reported as 3.87. CTAACTAGGTCAGAACAGGACAGTGAAGGATGAT was tested, and the PBM binding z-score was 1.07. In the case of TCTAGCAGGCCAGAGTGTCACTCAAGAGGTACGG, the PBM binding z-score is reported as 0.302. For ATCTCTAGGTAAGACGCAGTTCAGTGAAGAACGC, the PBM binding z-score was -0.00227. Work on TCATACAGGTAAAGGTGAAAGTCGAACGATATGA yielded a PBM binding z-score of 2.23. Sequence ACTATTAGTTGATTTAGGGCAACCGATACGACGC has a PBM binding z-score of 0.356. TCATATAGGTAAAAGGTGAAACTCGGTGTGGTAA gave a PBM binding z-score of 3.81. AATACAGGGTCACTAGTCCAGAGTAGGTACGAAT was tested, and the PBM binding z-score was 4.87.
